Data as given in PubChem BioAssay (NCATS).
Records with an inconclusive call do not appear. Entries that show only a call come without a potency. Calls of active or inactive are those of the source. Calls come from the whole dose curve; as a rule, active = well fitted curve in the direction sought with a large enough effect; inconclusive = small, poorly fitted or top-dose-only effect, or another doubt; inactive = no such curve, though single readings can be large; an effect the other way counts as inactive or inconclusive.

Key:
[1] = biological target: Glutathione peroxidase 1 (Homo sapiens) (UniProt P07203); experiment: Primary qHTS Assay for Inhibitors of Recombinant Selenoprotein Glutathione Peroxidase 1 (GPX1) (AID 1845191); conditions: recombinant GPX1, GR-coupled NADPH fluorescence, 15 min; series mostly up to 48.8 µM; note: nearly all actives have a fitted effect of over 65% in size
Chain of Glutathione peroxidase 1 (Homo sapiens) (P07203 whole entry, looked up): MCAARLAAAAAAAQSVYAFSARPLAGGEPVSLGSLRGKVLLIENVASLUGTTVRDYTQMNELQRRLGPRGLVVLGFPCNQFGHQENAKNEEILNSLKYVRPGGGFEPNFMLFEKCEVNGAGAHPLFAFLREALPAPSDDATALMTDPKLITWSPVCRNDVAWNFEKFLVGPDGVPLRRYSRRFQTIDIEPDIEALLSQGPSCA
How it was run: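 10 nM GPX1 + cpd, 30 min RT; start w/ 1 mM GSH, 0.5 mM cumene hydroperoxide, 0.5 mM NADPH, 100 nM GR, 0.01% BSA; buffer 50 mM Tris-HCl pH 7.5, 2 mM EDTA, 150 mM NaCl; Fl 340/450, 0 & 15 min.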

[2] = biological target: Phospholipid hydroperoxide glutathione peroxidase GPX4 (Homo sapiens) (UniProt P36969); experiment: Primary qHTS Assay for Inhibitors of Recombinant Selenoprotein Glutathione Peroxidase 4 (GPX4) (AID 1845192); conditions: recombinant GPX4, GR-coupled NADPH fluorescence, 15 min; series mostly up to 50 µM; note: nearly all actives have a fitted effect of over 65% in size
Chain of Phospholipid hydroperoxide glutathione peroxidase GPX4 (Homo sapiens) (P36969 whole entry, looked up): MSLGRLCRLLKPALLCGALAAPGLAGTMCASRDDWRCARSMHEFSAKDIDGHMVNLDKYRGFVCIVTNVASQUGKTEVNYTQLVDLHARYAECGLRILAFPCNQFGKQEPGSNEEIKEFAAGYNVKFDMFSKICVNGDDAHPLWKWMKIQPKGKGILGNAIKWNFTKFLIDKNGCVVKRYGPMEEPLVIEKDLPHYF
How it was run: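 NADPH consumption, followed by fluorescence at 340/450 nm between 0 and 15 min, reports GPX4 activity via coupled glutathione reductase (100 nM). Enzyme 200 nM was pre-exposed to compound 30 min; 0.5 mM cumene hydroperoxide and 1 mM GSH served as substrates.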

[3] = biological target: Luciferin 4-monooxygenase (Photinus pyralis) (UniProt P08659); experiment: Primary firefly luciferase (FLuc) qHTS assay for identification of artifact compounds. (AID 1845220); conditions: purified firefly luciferase, luminescence, 5 min; series mostly up to 54.1 µM; note: nearly all actives have a fitted effect of over 60% in size; note: potency is the fitted concentration of half-maximal effect
How it was run: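 Cell-free, 1536-well qHTS. Buffer pH 7.6 with 0.01% Tween-20 and 0.05% BSA; 10 uM D-luciferin, 10 uM ATP; 10 nM P. pyralis luciferase; luminescence after 5 min.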

[4] = tested on: Nanoluciferase (engineered Oplophorus gracilirostris luciferase); experiment: Primary Nanoluciferase (NLuc) qHTS assay for identification of artifact compounds. (AID 1845222); conditions: NLuc-conditioned medium, Nano-Glo luminescence, 5 min; series mostly up to 54.1 µM
How it was run: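 Compounds are pinned into diluted (1:55) conditioned medium of NLuc-expressing S16 cells and held 15 min at room temperature protected from light. Nano-Glo substrate follows, and luminescence is read 5 min later.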

[5] = Primary redox qHTS assay for identification of artifact compounds. (AID 1845223); conditions: Amplex Red/HRP redox cycling with DTT, fluorescence; series mostly up to 53.8 µM
How it was run: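 Amplex Red (25 uM) and HRP (250 mU/mL) in HBSS, with compounds for 15 min, then 250 uM DTT for 30 min, room temperature, dark. Fluorescence 525/598 nm read; normalized to DMSO and 10 uM DA3003; Hill fit.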

[6] = Primary fluorescence-based thiol-reactive (MSTI) qHTS assay for identification of artifact compounds. (AID 1845221); conditions: MSTI thiol-reactivity probe, 1 h; series mostly up to 53.8 µM;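 note: thiol-reactive compounds lower the probe fluorescence signal; nearly all actives have a fitted effect of over 65% in size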
How it was run: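 Compounds were incubated 1 h at room temperature in the dark with the MSTI probe (4 uM) in PBS pH 7.4, 2% DMSO. Signals were normalized between Acetyl-MSTI and MSTI.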

SMILES	Potency [1]	Potency [2]	Potency [3]	Potency [4]	Potency [5]	Potency [6]
CCC(CC)Nc1nc(C)c(-c2ccc(OC(F)(F)F)cc2OC)nc1OC	inactive	inactive	inactive	inactive	inactive	–
CN(C)CCN(Cc1ccccc1)C(=O)c1cc(-c2ccc(F)cc2)n2nc(C(C)(C)C)cc2n1	inactive	inactive	inactive	inactive	inactive	–
CCOc1ccc(CCNC(=O)c2cc3sc(Cl)cc3n2C)cc1OCC	inactive	inactive	inactive	inactive	inactive	–
C[C@@H](NC(=O)C(=O)c1c[nH]c2ccc([N+](=O)[O-])cc12)c1ccccc1	inactive	inactive	inactive	inactive	inactive	–
CC(O)C(C)n1ncn(-c2ccc(N3CCN(c4ccc(OCC5COC(Cn6cncn6)(c6ccc(Cl)cc6Cl)O5)cc4)CC3)cc2)c1=O (stereo not drawn)	inactive	inactive	inactive	inactive	inactive	–
Cc1[nH]c(/C=C2\C(=O)Nc3ccc(F)cc32)c(C)c1C(=O)NCCN1CCCC1	inactive	inactive	inactive	inactive	inactive	–
CC(/C=C/C(=O)NO)=C\[C@@H](C)C(=O)c1ccc(N(C)C)cc1	inactive	inactive	inactive	inactive	inactive	–
CC(C)C[C@@H](C(=O)N[C@@H](Cc1ccc(OCc2ccccc2)cc1)C(=O)NC(C)(C)C)N(C)Cc1ccc(C(C)(C)C)cc1	inactive	inactive	inactive	inactive	inactive	–
Cc1c(NC(=O)c2cc3c(s2)CCCC3)cccc1-c1cn(C)c(=O)c(Nc2ccc(C3C(=O)N(C)CCN3C)cc2)n1 (stereo not drawn)	inactive	inactive	4.78 µM (active)	inactive	inactive	–
C=C1CC2OC(=O)C(=C)C2C(O)/C=C(\C)CCC1O (stereo not drawn)	inactive	inactive	inactive	inactive	inactive	–
C=CS(=O)(=O)NC1CCN(C(=O)CNc2cc(I)c(Cl)cc2OC)CC1	inactive	inactive	inactive	inactive	inactive	–
CCOc1ccc(-n2c(C(C)N(Cc3cccnc3)C(=O)Cc3ccc(F)c(C(F)(F)F)c3)nc3ncccc3c2=O)cc1 (stereo not drawn)	inactive	inactive	inactive	inactive	inactive	–
Cc1cn2c(n1)Cc1ccc(Cl)cc1C(c1ccc(N)cc1)=N2	inactive	inactive	inactive	inactive	inactive	–
CCN(CC)C(=O)C(c1ccccc1)N1CCN(c2ccc(NC(=O)c3ccccc3-c3cccnc3)cc2F)CC1 (stereo not drawn)	inactive	inactive	inactive	inactive	inactive	–
COc1cc2ncnc(Nc3ccc(O)c(Br)c3)c2cc1OC	inactive	inactive	inactive	inactive	inactive	–
CCn1c(=O)c(-c2ccc(-c3cncs3)cc2Cl)cc2cnc(Nc3ccc(N4CCN(C)CC4)cc3)nc21	inactive	inactive	inactive	inactive	inactive	–
O=C(NCCN1CCN(c2cccc3ccc(O)cc23)CC1)c1ccc(F)cc1	inactive	inactive	inactive	inactive	inactive	–
C=C(C)[C@@H]1CC=C(COC(=O)NC(=O)c2ncn3c(=O)n(C)nnc23)CC1	inactive	inactive	inactive	inactive	inactive	–
CN1CCc2cc3c(cc2C(=O)Cc2cc4c(cc2C1)OCO4)OCO3	inactive	inactive	inactive	inactive	inactive	–
COCc1c(Cl)ccc2c1CC[C@H]2c1ncc[nH]1	inactive	inactive	inactive	inactive	inactive	–
C=C1/C(=C/C=C2\CCC[C@]3(C)[C@@H]([C@@H](C)OCCC(O)(CC)CC)CC[C@@H]23)C[C@@H](O)C[C@@H]1O	inactive	–	inactive	–	–	inactive
COc1ccc(-c2csc(NC(=O)[C@H]3CCCCN3S(=O)(=O)c3ccc(C)cc3)n2)cc1	inactive	inactive	–	inactive	inactive	inactive
CC(C)S(=O)(=O)NC[C@@H]1CC(c2ccc(N3CCCC3)c(F)c2)=NO1	inactive	inactive	–	inactive	inactive	–
CCCC(CCC)C(=O)NCc1ccc2c(cnn2-c2ccccc2OC)c1	inactive	inactive	–	inactive	inactive	inactive
CC1(C)Oc2ncnc(N)c2N=C1c1ccc(C23CCC(CC(=O)O)(CC2)CC3)cc1	inactive	inactive	–	inactive	inactive	inactive
NC(N)=N/N=C/c1ccccc1Cl	inactive	inactive	–	–	inactive	inactive
C[C@H](Nc1ncnc2nc[nH]c12)c1cc2cccc(Cl)c2c(=O)n1-c1ccccc1	inactive	inactive	–	–	inactive	inactive

SMILES	Potency [1]	Potency [2]	Potency [3]	Potency [4]	Potency [5]	Potency [6]
O=S(=O)(Nc1ccccc1N1CCCCC1)c1ccc(Cl)s1	inactive	inactive	–	inactive	inactive	–
CCc1ccc(-c2nc(CSCC(=O)NCCc3ccccc3)c(C)o2)cc1	inactive	inactive	–	–	inactive	inactive
CC(C)=CCc1cc2c(cc1O)OC[C@H]1c3ccc(O)cc3O[C@@H]21	inactive	inactive	–	inactive	inactive	–
C=C1C(=O)O[C@H]2/C=C(/C)[C@@H](OC(C)=O)C/C=C(\C)C[C@@H](OC(=O)/C(=C/C)COC(=O)/C(=C/C)CO)[C@@H]12	inactive	–	inactive	inactive	inactive	inactive
O=C(Nc1nc2ccc([N+](=O)[O-])cc2s1)C1CCCCC1	inactive	inactive	–	inactive	inactive	–
CCOC(=O)c1cnn(-c2ccccc2)c1NC(=O)c1cc2nc(-c3ccco3)cc(C(F)(F)Cl)n2n1	inactive	inactive	–	inactive	inactive	–
O=c1[nH]cnc2c([C@@H]3N[C@H](CO)[C@@H](O)[C@H]3O)c[nH]c12	inactive	inactive	–	inactive	inactive	–
CC(C)(C)c1ccc(C(=O)Nc2cn3cc(-n4ccnc4)ccc3n2)cc1	inactive	inactive	–	inactive	inactive	inactive
CC(C)c1ccccc1OC(=O)NCCc1ccc2ccccc2c1	inactive	–	inactive	inactive	inactive	inactive
Cc1ccnc(NC(=O)C(C)c2cccc(C(=O)c3ccccc3)c2)c1 (stereo not drawn)	inactive	inactive	–	inactive	inactive	inactive
O=C(Nc1ccccc1C(=O)Nc1ccc(CCO)cc1)c1ccc([N+](=O)[O-])cc1	inactive	inactive	–	inactive	inactive	–
C=C1CC[C@@H](O)[C@]2(C)CC[C@H]3C(=C)C(=O)O[C@@H]3[C@@H]12	inactive	inactive	–	inactive	inactive	–
O=C(Nc1ccc(CN2CCOCC2)cc1)c1ccc(-c2cccc(Cl)c2)o1	inactive	–	inactive	inactive	inactive	inactive
CCCOc1ccc(CCc2nc3cc(-c4c(C)noc4C)ccc3n2CCN2CCOCC2)cc1	inactive	–	inactive	inactive	–	inactive
Clc1cccc(COc2cncc(N3CCNCC3)n2)c1	inactive	–	inactive	inactive	inactive	inactive
CC1(CO)CC2C(O)C3=C(CC(C)(O)C2C1)C(=O)OC3 (stereo not drawn)	inactive	inactive	–	inactive	–	–
CCCc1cc(C)[nH]c(=O)c1CNC(=O)c1cc(-c2ccc(N3CCN(C(C)C)CC3)nc2)cc2c1cnn2C(C)C	inactive	inactive	–	inactive	inactive	–
CN1CCN(C2=Nc3ccccc3Nc3ccc(OS(=O)(=O)C(F)(F)F)cc32)CC1	inactive	inactive	–	inactive	inactive	–
COc1ccc2cc(-c3cc(-c4cc(Cl)cc(Cl)c4)nn3C(C)c3ccc(C(=O)NCCC(=O)O)cc3)ccc2c1 (stereo not drawn)	inactive	–	inactive	inactive	inactive	inactive
Cn1ncnc1[C@@H]1c2n[nH]c(=O)c3cc(F)cc(c23)N[C@H]1c1ccc(F)cc1	inactive	–	inactive	inactive	inactive	inactive
C=C1CCC2[C@](C)(CCC[C@@]2(C)C=O)[C@H]1CC/C(C)=C/CO (stereo partly drawn)	inactive	inactive	–	inactive	inactive	–
C=C(COC(=O)C(O)C(O)CN)C12OC1C1(C)C(=CC2=O)C(O)C(O)CC1C (stereo not drawn)	inactive	inactive	–	inactive	inactive	inactive
CC(=O)OC1CC(O)(C(C)C)C2C(OC(=O)c3ccc(O)cc3)C=C(C)C(=O)CC12C (stereo not drawn)	inactive	–	inactive	inactive	inactive	inactive
CN1CC2CN(c3ccc4oc5ccccc5c(=O)c4c3)CC2C1 (stereo not drawn)	inactive	inactive	–	inactive	inactive	–
O=C(O)c1cc(N(Cc2ccc(C3CCCCC3)cc2)C(=O)c2ccc(Oc3ccccc3)cc2)ccc1O	inactive	–	inactive	inactive	inactive	inactive
CCCCc1ccc(NS(=O)(=O)c2ccc(F)cc2)cc1	inactive	inactive	–	inactive	inactive	inactive
CC(=O)O[C@@H]1C2=C(O)C(=O)[C@](C)(OC(C)=O)C(=O)C2=CO[C@@]12O[C@@H](C)CC[C@H]2OC(C)=O	inactive	inactive	–	inactive	–	–
